Assay outcomes from PubChem.
Rows were chosen to be rich in hits. Some 11% of all compounds tested hit in one or more screens of this group.
FLuc inh: Photinus pyralis luciferase inhibition; P08659; purified P. pyralis luciferase, luminescence, biochemical; Potency, µM (doses to about 115 µM), actives largely listed as inhibitors; hit rate 2.5% among 76,000; AID 1347043; note: nearly all actives have a fitted effect of over 65% in size
Target sequence (P08659 whole entry, looked up): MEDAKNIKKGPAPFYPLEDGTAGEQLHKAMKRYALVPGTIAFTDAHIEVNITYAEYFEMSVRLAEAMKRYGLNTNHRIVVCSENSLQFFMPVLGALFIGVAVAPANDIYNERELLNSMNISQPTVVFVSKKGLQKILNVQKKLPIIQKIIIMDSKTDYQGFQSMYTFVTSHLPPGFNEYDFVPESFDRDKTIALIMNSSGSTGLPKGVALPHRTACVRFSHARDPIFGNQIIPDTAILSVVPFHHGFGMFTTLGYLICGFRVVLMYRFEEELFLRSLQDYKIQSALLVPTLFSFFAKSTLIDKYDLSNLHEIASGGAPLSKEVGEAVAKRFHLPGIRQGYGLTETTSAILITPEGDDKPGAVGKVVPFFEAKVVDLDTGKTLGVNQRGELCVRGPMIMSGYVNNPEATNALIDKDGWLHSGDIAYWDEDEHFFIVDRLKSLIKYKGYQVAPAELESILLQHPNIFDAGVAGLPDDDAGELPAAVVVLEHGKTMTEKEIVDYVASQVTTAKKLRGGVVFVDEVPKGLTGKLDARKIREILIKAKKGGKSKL
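Purified P. pyralis luciferase (10nM final) in 50mM Tris acetate pH 7.5, 10mM Mg acetate, 0.01% Tween-20, 0.05% BSA with 10uM D-luciferin and 10uM ATP. Compounds titrated qHTS. Luminescence imaged on CCD.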
hNpr1 antagonist: human Npr1 receptor antagonism. HEK293 hNpr1 GloSensor cGMP, ANP-stimulated luminescence. hit rate 1.6% among 76,000. P16066. Potency, µM (series often up to 46.3 µM), most hits filed as inhibitors. AID 1347048; calls by dose curve; note: nearly all actives have a fitted effect of over 60% in size
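HEK293 cells stably expressing human Npr1 and cGMP GloSensor pGS-40F, loaded 2 h with 2% GloSensor reagent, given compound 30 min at room temperature. Luminescence read before and 20 min after 0.1 nM hNppA.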
HEK293 tox: cytotoxic compounds in HEK 293 cells; HEK 293 viability, ATP luminescence (CellTiter-Glo), 48-72 h; Potency, µM (series often up to 115 µM), most hits filed as inhibitors; hit rate 6.6% among 94,000; note: nearly all actives have a fitted effect of over 60% in size
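HEK 293 cells at 250 cells/well were exposed to compounds by pintool transfer for 48 or 72 hr at 37 degree Celsius, 5% CO2. Viability was read as ATP-coupled luminescence with CellTiter-Glo after 10 min at room temperature.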
NIH3T3 tox: NIH 3T3 cell cytotoxicity; NIH 3T3 viability, CellTiter-Glo ATP luminescence, 48-72 h; Potency, µM (highest dose often 96.7 µM), most hits filed as inhibitors; hit rate 4.3% among 94,000; AID 1345082; note: nearly all actives have a fitted effect of over 55% in size
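Viability of NIH 3T3 cells after 48 or 72 hr compound treatment at 37 °C was assessed by CellTiter-Glo, with luminescence imaged following a 10 min room-temperature step.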
A number is an active result; ! = not confirmed by another sample. Unless noted, calls come from the whole dose curve; as a rule, active = well fitted curve in the direction sought with a large enough effect; inconclusive = small, poorly fitted or top-dose-only effect, or another doubt; inactive = no such curve, though single readings can be large; an effect the other way counts as inactive or inconclusive.

What do the screens show for `COc1ccc2nc([C@H]3CCN(Cc4ccccc4F)C3)[nH]c2c1`?
FLuc inh: inactive; hNpr1 antagonist: inactive; HEK293 tox: inconclusive; NIH3T3 tox: inconclusive

Results for COc1ccc(-c2ccc3ncc(Nc4ccccc4F)n3n2)cc1OC ?
FLuc inh: inactive; hNpr1 antagonist: inactive; HEK293 tox: 45µM; NIH3T3 tox: 35µM

How did COc1ccc(CC(=O)N2CC[C@H]3CC(=O)N(Cc4ccccc4)CC[C@H]3C2)cc1 do in these assays?
FLuc inh: inactive; hNpr1 antagonist: inactive; HEK293 tox: inactive; NIH3T3 tox: inactive

How did CN1C(=O)C2(CCN(C(=O)c3ccccc3F)C2)c2ccccc21 (centres undefined) do in these assays?
FLuc inh: inactive; hNpr1 antagonist: inactive; HEK293 tox: inconclusive; NIH3T3 tox: inactive

What do the screens show for `CN1CCCCC1C(=O)NCc1cccnc1Oc1cccc(C(F)(F)F)c1` (centres undefined)?
FLuc inh: inactive; hNpr1 antagonist: inactive; HEK293 tox: inactive; NIH3T3 tox: inactive

How did CC(=O)Nc1ccccc1-c1c(C)nn2c1N(CCCc1ccccc1)CCC2 do in these assays?
FLuc inh: inactive; hNpr1 antagonist: inconclusive; HEK293 tox: inconclusive; NIH3T3 tox: 25µM

Results for O=C1CC2(CCN(Cc3cccc4ccccc34)CC2)Oc2cc(Cl)ccc21 ?
FLuc inh: inactive; hNpr1 antagonist: inactive; HEK293 tox: inconclusive; NIH3T3 tox: inconclusive

How did COc1cc(C)c(-c2nc(CN3CCOC(CCN)C3)c(C)o2)cc1C (centres undefined) do in these assays?
FLuc inh: inactive; hNpr1 antagonist: inactive; HEK293 tox: 44.7µM; NIH3T3 tox: inconclusive

Results for O=C(N[C@H]1CO[C@H]2[C@@H]1OC[C@@H]2Nc1nccc(-c2ccc(-c3ccccc3)cc2)n1)c1ccccc1 ?
FLuc inh: inactive; hNpr1 antagonist: inconclusive; HEK293 tox: 10µM; NIH3T3 tox: inconclusive

How did COc1ccc(F)cc1-c1cccc(COc2ccc3c(cnn3CC[S+](C)(=O)[O-])c2)c1 do in these assays?
FLuc inh: inactive; hNpr1 antagonist: inconclusive; HEK293 tox: inconclusive; NIH3T3 tox: inconclusive

How did CC(=O)Nc1cc(-c2ccncc2)nn1-c1ccccc1 do in these assays?
HEK293 tox: inactive; NIH3T3 tox: inconclusive

What do the screens show for `Cc1noc2c(NC3CCC(O)CC3)cc(-c3ccc(F)cc3)nc12` (centres undefined)?
FLuc inh: inactive; hNpr1 antagonist: inactive; HEK293 tox: inconclusive; NIH3T3 tox: 22.4µM

What do the screens show for `O=C(Nc1cc(-c2ccncc2)nn1-c1ccccc1)c1ccc(Cl)cc1`?
HEK293 tox: 79µM; NIH3T3 tox: inconclusive

What do the screens show for `COc1ccc([C@H]2C[C@@H](O)[C@@H](O)[C@@H]2NC(=O)Nc2ccc(C(F)(F)F)cc2)cc1`?
FLuc inh: inactive; hNpr1 antagonist: inconclusive; HEK293 tox: inconclusive; NIH3T3 tox: 25.1µM

What do the screens show for `O=C(Nc1cc(-c2cccnc2)nn1-c1ccccc1)c1ccc(C(F)(F)F)cc1`?
HEK293 tox: inconclusive; NIH3T3 tox: 32µM

Results for COc1ccc(Nc2ncc(-c3cnn(C)c3)c3c2OCC3)cc1 ?
FLuc inh: 25.1µM; hNpr1 antagonist: inactive; HEK293 tox: inconclusive; NIH3T3 tox: inconclusive

How did COc1cc(OC)cc(C(=O)Nc2ccc(-c3nnc4n3CCCC4)cc2)c1 do in these assays?
FLuc inh: inactive; hNpr1 antagonist: inactive; HEK293 tox: inactive; NIH3T3 tox: inactive

Results for O=C(Cc1ccccc1)Nc1ccc([C@@H](O)[C@H]2COCC(=O)N2CC2CC2)cc1 ?
FLuc inh: inactive; hNpr1 antagonist: inactive; HEK293 tox: inactive; NIH3T3 tox: inactive

Results for COc1ccccc1-c1cccc(CN2CCCC(C(=O)NC3CCCC3)C2)c1 (centres undefined) ?
HEK293 tox: 35µM!; NIH3T3 tox: 35µM!

What do the screens show for `O=C(O)CCn1ncc2cc(OC3CCN(C(=O)Oc4ccccc4)CC3)ccc21`?
FLuc inh: inactive; hNpr1 antagonist: inactive; HEK293 tox: inactive; NIH3T3 tox: inconclusive

What do the screens show for `CN1CCC(NC(=O)c2n[nH]c3c2CN(C(=O)c2cc(F)cc(F)c2)CC3)CC1`?
FLuc inh: inactive; hNpr1 antagonist: inactive; HEK293 tox: inactive; NIH3T3 tox: inactive

What do the screens show for `CNC(=O)c1cccnc1N1CCOC(c2ccc3cc(OC)ccc3c2)C1` (centres undefined)?
FLuc inh: inconclusive; hNpr1 antagonist: inactive; HEK293 tox: inconclusive; NIH3T3 tox: inactive

How did COc1ccccc1-c1cnc(Nc2cc(F)cc(N3CCOCC3)c2)c2c1CCO2 do in these assays?
FLuc inh: inactive; hNpr1 antagonist: inactive; HEK293 tox: inconclusive; NIH3T3 tox: inconclusive

How did COc1ncccc1-c1cn(C)c(=O)n2cc(CN3CC[S+](=O)([O-])CC3)nc12 do in these assays?
FLuc inh: inactive; hNpr1 antagonist: inactive; HEK293 tox: inactive; NIH3T3 tox: inconclusive

What do the screens show for `O=C(C1CN(C2CCCCC2)C(=O)N1)N1CCc2ccccc2C1` (centres undefined)?
HEK293 tox: 25µM; NIH3T3 tox: inconclusive

Results for Cn1nc(-c2cccc(F)c2)c(N2CCCC2)c1NC(=O)NCc1ccccc1 ?
HEK293 tox: 50.1µM; NIH3T3 tox: inconclusive

What do the screens show for `c1ccc(-c2nc3ccncc3[nH]2)nc1`?
FLuc inh: inactive; hNpr1 antagonist: inactive; HEK293 tox: 44.7µM!; NIH3T3 tox: inconclusive

Results for COc1ccc(-c2cc(C[C@H]3CNCC[C@H]3CC(=O)Nc3ccccc3)no2)cc1 ?
FLuc inh: inactive; hNpr1 antagonist: inactive; HEK293 tox: 45µM; NIH3T3 tox: 40µM

Results for COCC1CCN(S(=O)(=O)N2CCCCC2CCc2ccccc2)CC1 (centres undefined) ?
FLuc inh: inactive; hNpr1 antagonist: inactive; HEK293 tox: 44.7µM; NIH3T3 tox: inconclusive

Results for O=C(Cc1ccc(F)cc1)N(CC1CCN(Cc2ccccc2F)CC1)CC1CCCO1 (centres undefined) ?
FLuc inh: inactive; hNpr1 antagonist: inactive; HEK293 tox: inconclusive; NIH3T3 tox: inactive

How did COc1ccccc1CN1CCn2c(nn(-c3ccc([N+](=O)[O-])cc3)c2=O)C1 do in these assays?
FLuc inh: inactive; hNpr1 antagonist: inconclusive; HEK293 tox: inconclusive; NIH3T3 tox: inconclusive

How did Cc1noc(C)c1-c1cccc(CCOc2cnc3c(ccn3CC(=O)O)c2)c1 do in these assays?
FLuc inh: inactive; hNpr1 antagonist: inactive; HEK293 tox: inconclusive; NIH3T3 tox: 50µM

What do the screens show for `COc1ccccc1CN1CCc2nc(C(=O)N3CCOCC3)oc2CC1`?
FLuc inh: inactive; hNpr1 antagonist: inactive; HEK293 tox: 100µM; NIH3T3 tox: inconclusive

What do the screens show for `CN(c1ccccc1)c1ccc2nnc(-c3cc(C(=O)N4CC(O)C4)ccn3)n2n1`?
FLuc inh: inactive; hNpr1 antagonist: inactive; HEK293 tox: inconclusive; NIH3T3 tox: 100µM

How did COc1cccc(-c2cn3cc(C(=O)NCc4cccs4)nc3s2)c1 do in these assays?
HEK293 tox: inactive; NIH3T3 tox: inactive
